Bioassay records: PubChem BioAssay, National Center for Advancing Translational Sciences (NCATS)
Pf growth 48h: P. falciparum growth inhibition at 48 hours (one generation) | P. falciparum luciferase growth in erythrocytes, 48 h | Potency, µM (top dose mostly 28.7 µM), without a hit: at the top dose activity change, negative = inhibition, hits mostly inhibitors | 310,000 tested, 5.9% active | AID 504832; also: % is scaled to controls: 0 for no effect and ±100 for the full control effect
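Parasite viability was followed by luminescence of a genomically integrated firefly luciferase. Cultures held 0.1% parasitemia at 2% hematocrit (final), incubated under 5% CO2 at 37 C.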
SARS PLpro yeast: SARS-CoV PLP inhibition in yeast; 330,000 tested, 0.19% active; AID 485353; Potency, µM (top dose mostly 32.9 µM), without a hit: at the highest dose activity, positive = growth rescue, usual class: activators; S. cerevisiae expressing SARS-CoV PLpro, growth rescue; calls by dose curve; also: 0% is about no effect; nearly all actives have a fitted effect of over 55% in size
NS1 inh: inhibitors of influenza NS1 protein function; Potency, µM (doses to about 46.1 µM), for inactives: at the highest dose activity, positive = more growth; 270,000 tested, 0.4% active; calls by dose curve; also: actives are rising curves; nearly all actives have a fitted effect of over 50% in size
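Growth recovery, yeast-based: influenza A NS1 expressed in S. cerevisiae causes slow growth, and suppressors are detected by OD600. The parent strain without NS1 is used as positive control.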
Pf growth 96h: P. falciparum growth inhibition at 96 hours; Potency, µM (series often up to 28.7 µM), for the others: top-dose activity change, negative = inhibition, most hits filed as inhibitors; P. falciparum luciferase reporter growth, 96 h; 320,000 tested, 6.9% active; AID 504834; also: % is scaled to controls: 0 for no effect and ±100 for the full control effect
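96 h incubation, 37 C, 5% CO2, of luciferase-reporter P. falciparum-infected RBCs (2% hematocrit, 0.05% parasitemia final) with test compounds; endpoint luminescence.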
Numbers without * were called inactive; ! = repeats disagree. Sampled rows, rich in hits. Any-hit rate of the full collection: about 10%. Unless noted, calls follow the shape of the dose curve; as a rule, active = well fitted inhibition curve with a large enough effect; inconclusive = small, poorly fitted or top-dose-only effect, or another doubt; inactive = no such curve, though single readings can be large or run the other way. Potency is read from the fitted curve at half-maximal effect.

Results for COc1ccc(C2CC(c3ccc(F)cc3)=NN2c2ccccc2)cc1OC (stereo unspecified) ?
Pf growth 48h: inconclusive; SARS PLpro yeast: -7%; NS1 inh: 13%; Pf growth 96h: inconclusive

What do the screens show for `COc1cccc(CNC(=O)CC2C(=O)NCCN2CCCc2ccccc2)c1` (stereo unspecified)?
Pf growth 48h: inconclusive; SARS PLpro yeast: -6%; NS1 inh: 25%; Pf growth 96h: 9.3µM*

How did Nc1cc(Cl)ccc1N1CCCCC1 do in these assays?
Pf growth 48h: 13%; SARS PLpro yeast: 0%; NS1 inh: 2%; Pf growth 96h: 1%

Results for Cc1ccccc1NC(=O)c1cccc(C(F)(F)F)c1 ?
Pf growth 48h: -2%; SARS PLpro yeast: -7%; NS1 inh: 2%; Pf growth 96h: 45%

Results for Cc1cccn2c(=O)c(/C=C(\C#N)C(=O)NCc3ccco3)c(N3CCCCCC3)nc12 ?
Pf growth 48h: inconclusive; SARS PLpro yeast: -2%; NS1 inh: 7%; Pf growth 96h: inconclusive

Results for CCCCCOc1ccc(/C=C/c2c([N+](=O)[O-])c(=O)n(C)c(=O)n2C)cc1 ?
Pf growth 48h: 12µM*; SARS PLpro yeast: -2%; NS1 inh: 1%; Pf growth 96h: inconclusive

What do the screens show for `COc1ccc(-c2nnc3n(CCc4ccccc4)c(=O)c4ccccc4n23)cc1OC`?
Pf growth 48h: 20%; SARS PLpro yeast: 5%; NS1 inh: -11%; Pf growth 96h: 12µM*

How did C=CCN(C(=O)CC(NC(C)=O)c1ccccc1)c1nc(-c2ccc(S(C)(=O)=O)cc2)cs1 (stereo unspecified) do in these assays?
Pf growth 48h: 9.3µM*; SARS PLpro yeast: -3%; NS1 inh: -6%; Pf growth 96h: inconclusive

What do the screens show for `CCC(=O)Nc1nnc(CSCc2ccc(F)cc2)s1`?
SARS PLpro yeast: -1%; NS1 inh: -9%; Pf growth 96h: 0.93µM*

Results for CCCCCCn1c2c(c(=N)c3c1CCC3)CCC2 ?
Pf growth 48h: 0.21µM*; SARS PLpro yeast: -6%; NS1 inh: -34%; Pf growth 96h: 21%

How did CCN1CCCC1CNC(=S)Nc1ccc(C(C)=O)cc1 (stereo unspecified) do in these assays?
Pf growth 48h: 15µM*; SARS PLpro yeast: 0%; Pf growth 96h: -24%

How did O=C(NCCCN1CCOCC1)c1cc(C(=O)C2CCCCC2)c[nH]1 do in these assays?
Pf growth 48h: 10µM*; SARS PLpro yeast: 2%; Pf growth 96h: 0%

What do the screens show for `CCO[C@H]1OC(C(=O)NCc2nc3ccccc3[nH]2)=C[C@@H](c2ccc(C(F)(F)F)cc2)[C@@H]1CCCO`?
Pf growth 48h: inconclusive; SARS PLpro yeast: 0%; NS1 inh: -15%; Pf growth 96h: 1.5µM*

How did COc1ccc(NC(=O)COc2coc(CN3c4ccccc4CC3C)cc2=O)cc1 (stereo unspecified) do in these assays?
Pf growth 48h: inconclusive; SARS PLpro yeast: -3%; Pf growth 96h: 8.3µM*

What do the screens show for `CCN1C(=O)C(=Cc2cccc(OC)c2Oc2ccc([N+](=O)[O-])cc2[N+](=O)[O-])SC1=S`?
Pf growth 48h: 5.2µM*; SARS PLpro yeast: 0%; NS1 inh: 4%; Pf growth 96h: 10µM*

What do the screens show for `COc1ccc(C2=CC(c3ccc(OC)c(OC)c3)NC(=S)N2)cc1` (stereo unspecified)?
Pf growth 48h: inconclusive; SARS PLpro yeast: 7%; NS1 inh: 20%; Pf growth 96h: inconclusive

How did CCCCOC(=O)C1=C(C)Nc2ncnn2C1c1cc(OC)ccc1OC (stereo unspecified) do in these assays?
Pf growth 48h: 8%; SARS PLpro yeast: -1%; NS1 inh: 1%; Pf growth 96h: 41%

How did COc1ccccc1C1C=C(c2ccc(C)cc2)Nc2nnnn21 (stereo unspecified) do in these assays?
Pf growth 48h: -17%; SARS PLpro yeast: -9%; NS1 inh: -2%; Pf growth 96h: inconclusive

Results for COc1ccc(Nc2nnc(SCC(=O)N3CCCC3)s2)cc1 ?
SARS PLpro yeast: -1%; NS1 inh: -5%; Pf growth 96h: inconclusive

What do the screens show for `Cc1nc(-c2ccncc2)nc(NCCNc2ncccc2C(F)(F)F)c1Cl`?
Pf growth 48h: 10µM*; SARS PLpro yeast: -10%; NS1 inh: -9%; Pf growth 96h: inconclusive

What do the screens show for `COc1ccc(C(=O)COc2ccc(F)cc2)c(O)c1C`?
Pf growth 48h: 14%; SARS PLpro yeast: -2%; NS1 inh: 2%; Pf growth 96h: 20%

What do the screens show for `COc1cccc(/C=N/NC(=O)COc2cccc3cccnc23)c1O`?
Pf growth 48h: inconclusive; SARS PLpro yeast: 0%; Pf growth 96h: 1%

How did C#C[C@]1(O)CC[C@H]2[C@@H]3CCC4=CC(=O)CC[C@]4(C)[C@H]3CC[C@@]21C do in these assays?
Pf growth 48h: -6%; SARS PLpro yeast: -1%; NS1 inh: 1%; Pf growth 96h: inconclusive

Results for O=C(NCCNC(=O)c1ccccc1F)c1ccccn1 ?
Pf growth 48h: 44%; SARS PLpro yeast: 0%; NS1 inh: 2%; Pf growth 96h: 22%

How did Cc1ccc2nc(NCc3ccccc3)[nH]c2c1 do in these assays?
Pf growth 48h: inconclusive; SARS PLpro yeast: -5%; NS1 inh: -6%; Pf growth 96h: 1.2µM*

What do the screens show for `COCCn1nnnc1CN(Cc1cc2cc(OC)c(OC)cc2[nH]c1=O)C1CCCC1`?
Pf growth 48h: 0%; SARS PLpro yeast: 1%; NS1 inh: -11%

What do the screens show for `Cc1occc1C(=O)N/N=C/c1ccc(-c2ccccc2)cc1`?
Pf growth 48h: 17%; SARS PLpro yeast: -41%; NS1 inh: -1%; Pf growth 96h: 74%

What do the screens show for `COc1cc(CC(=O)N(C)CC(=O)Nc2ccc(Cl)c(C(F)(F)F)c2)cc(OC)c1OC`?
Pf growth 48h: inconclusive; SARS PLpro yeast: 3%; NS1 inh: 11%; Pf growth 96h: inconclusive

What do the screens show for `Cn1c(SCC(=O)NC(C)(C)C)nc(O)cc1=O`?
Pf growth 48h: -5%; SARS PLpro yeast: 0%; NS1 inh: inconclusive; Pf growth 96h: 5%

How did CC(C)[C@H](Nc1ccc(S(=O)(=O)N2CCOCC2)cc1[N+](=O)[O-])C(=O)OCC(N)=O do in these assays?
Pf growth 48h: -7%; SARS PLpro yeast: -6%; NS1 inh: 5%; Pf growth 96h: 23%

How did CN(C)CCNC(=O)/C(=C/c1ccc(-c2cccc(Cl)c2)o1)NC(=O)c1ccccc1 do in these assays?
Pf growth 48h: 13µM*; SARS PLpro yeast: -29%; NS1 inh: 7%; Pf growth 96h: 13%

How did O=C(CN1C2CCCC1CC(NC(=O)c1ccccc1)C2)Nc1ccccc1 (stereo unspecified) do in these assays?
Pf growth 48h: inconclusive; SARS PLpro yeast: 3%; NS1 inh: 16%; Pf growth 96h: 8.3µM*

What do the screens show for `Cc1cc(C)cc(OCC(=O)OCC(=O)N(CC(C)C)c2c(N)n(Cc3ccccc3)c(=O)[nH]c2=O)c1`?
Pf growth 48h: 3%; SARS PLpro yeast: 3%; Pf growth 96h: 17%

How did O=C1/C(=C/c2ccc(O)c(O)c2)SC(=S)N1Nc1ccccc1 do in these assays?
Pf growth 48h: inconclusive; SARS PLpro yeast: 5%; Pf growth 96h: 147%

Results for Cc1ccc(-c2cc(C(F)F)nc(NCC3CCCO3)n2)cc1 (stereo unspecified) ?
Pf growth 48h: -4%; SARS PLpro yeast: -60%; NS1 inh: -68%; Pf growth 96h: 21%

Results for Cc1occc1C(=O)N/N=C/c1ccc(OCc2ccccc2)cc1 ?
Pf growth 48h: inconclusive; SARS PLpro yeast: -2%; NS1 inh: -80%; Pf growth 96h: 10µM*
